Most compounds without a hit are left out; they make up all but 3.3% or so of the library.
Tau fil binding – qHTS Assay for Tau Filament Binding | 71,000 tested, 2% active | AID 596, 2007 | Potency, µM (titrated, usually from 57.1 µM) | Microtubule-associated protein tau (Homo sapiens), P10636 | recombinant tau filaments, thioflavin S fluorescence, 15 h; filaments grown with octadecylsulfate alongside compound;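 also: actives lower thioflavin S fluorescence by blocking filaments or displacing dye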
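Recombinant tau protein (human, 1 uM final) plus 30 uM ODS in HEPES pH 7.4 with NaCl, DTT and thioflavine S. Compound present from the start; fluorescence at 510 nm after 15 h, 37 C.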
YjeE inh – qHTS Assay for Inhibitors of YjeE; tRNA threonylcarbamoyladenosine biosynthesis protein TsaE (Escherichia coli (strain …; purified YjeE enzyme, qHTS inhibition assay; Potency, µM; 71,000 tested, 0.05% active; AID 605, 2007
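Purified YjeE (10 uM) with BODIPY Texas Red-labeled ADP probe (2 uM); compounds pin-transferred, 15 min at room temperature. Binding inhibition read as decreased fluorescence polarization; ADP titration as control.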
BRCT PPI green – qHTS Assay for Inhibitors of BRCT-Phosphoprotein Interaction (Green Fluorophore); 75,000 tested, 0.05% active; Potency, µM (top dose mostly 76.9 µM), most hits filed as inhibitors; Breast cancer type 1 susceptibility protein (Homo sapiens), P38398; BRCA1 BRCT-phosphopeptide binding, green fluorescence polarization; AID 875, 2007
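Fluorescence polarization: His-tagged BRCT (~35 kDa BRCA1 C-terminus, 250 nM) bound to 100 nM fluorescein-labeled phosphorylated 10-aa BACH1 peptide, pH 7.3 phosphate buffer with DTT and Tween 20. Compounds incubated 12 min at room temperature; inhibition read as lowered polarization.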
Pol III holo inh – qHTS Assay for Inhibitors of DNA Polymerase III Holoenzyme System | reconstituted DNA polymerase III holoenzyme replication, biochemical | Potency, µM (series often up to 57.1 µM) | 71,000 tested, 0.25% active | AID 603, 2007
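Reconstituted *E. coli* holoenzyme (0.35 nM Pol III, 1 nM beta, 154 nM SSB, 2 nM primase) was preincubated with compound for 15 min at RT. Synthesis on 1.4 nM ssM13Gori ran 35 min, then was stopped with PicoGreen/EDTA and read as dsDNA fluorescence.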
15-hLO inh – qHTS Assay for Inhibitors of 15-hLO (15-human lipoxygenase) | Polyunsaturated fatty acid lipoxygenase ALOX15 (Homo sapiens), P16050 | purified 15hLO-1, xylenol orange hydroperoxide absorbance | Potency, µM (top dose mostly 57.1 µM), most hits filed as inhibitors | 74,000 tested, 1.4% active | AID 887, 2007; also: nearly all actives have a fitted effect of over 55% in size
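Hydroperoxide formed from arachidonic acid (50 uM) by purified human 15hLO-1 (40 nM) oxidizes ferrous iron, and the ferric-xylenol orange complex is read at 573 versus 405 nm. Compounds were preincubated 15 min; reaction ran 6 min at room temperature.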
BRCT inh red – qHTS Assay for Inhibitors of BRCT-Phosphoprotein Interaction (Red Fluorophore); BRCT-phosphopeptide binding, red fluorescence polarization; 75,000 tested, 0.03% active; Potency, µM (top dose mostly 76.9 µM), most hits filed as inhibitors
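Fluorescence polarization: 100 nM His-tagged BRCA1 BRCT with 100 nM TAMRA-labelled phospho-BACH1 decapeptide, phosphate buffer pH 7.3 with 150 mM NaCl, DTT, 0.01% Tween 20; 12 min RT. Binding inhibition seen as FP decrease.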
Each line names hits and unclear results; the compound was inactive in the other large screens; ! = a repeat was not active. Calls follow the shape of the dose curve; as a rule, active = well fitted curve in the direction sought with a large enough effect; inconclusive = small, poorly fitted or top-dose-only effect, or another doubt; inactive = no such curve, though single readings can be large; an effect the other way counts as inactive or inconclusive.

Brc1ccc(C2Nc3cccc4cccc(c34)N2)o1	Tau fil binding 10µM, 15-hLO inh 10µM
COc1ccc(C(C(O)C(=O)c2c[nH]c3ccccc23)N2CCN(c3ccc(OC)cc3)CC2)cc1 (stereo unspecified)	Tau fil binding 13µM
O=C(OCc1nnc(-c2ccc(Cl)cc2)o1)c1ccc(=O)n(Cc2ccccc2)n1	15-hLO inh 20µM
CN1CCc2c(sc(/N=C/c3cccs3)c2C(N)=O)C1	15-hLO inh inconclusive
Clc1ccc(N2CCN(Cc3c[nH]c4ncccc34)CC2)cc1	Tau fil binding 40µM!, 15-hLO inh inconclusive
COc1ccc(-c2cc(=O)c3ccccc3s2)cc1	Tau fil binding 25µM, 15-hLO inh inconclusive
CC[n+]1ccc(C)c2cc(S(=O)C(F)(F)F)ccc21 (stereo unspecified)	Tau fil binding 6.3µM
Cc1cc(C)nc(NS(=O)(=O)c2ccc(Br)cc2)n1	none
COc1cccc(CNc2ccc(S(N)(=O)=O)cc2)c1OC	none
CCCNC(=O)OC[C@@H]1O[C@H](CCON=C(C)C)C=C[C@@H]1Oc1ccc(OC)cc1	none (no result: Tau fil binding, YjeE inh, Pol III holo inh)
COc1cccc(NC(=O)c2cccs2)c1	none
CC(C)(C)C(=O)Nc1ccc(-c2cn3ccsc3n2)cc1	none
COc1cc2cc[n+]3cc4c(OC)c(OC)ccc4cc3c2cc1OC	none (no result: Tau fil binding, YjeE inh, Pol III holo inh)
C#CCN1C(C)=C(C(=O)OC)[C@@H](c2cccc([N+](=O)[O-])c2)C(C(=O)OCC)=C1C	none
Cc1cnc(CNc2ncnc3ccc(-c4ccc(N(C)C)cc4)cc23)cn1	Tau fil binding 25µM, 15-hLO inh inconclusive
O=C(c1cc(-c2ccco2)on1)N1CCN(c2ccccc2)CC1	none
O=C(/C=C\c1ccccc1)c1ccccc1O	none (no result: Tau fil binding, YjeE inh, Pol III holo inh)
O=C(c1cc2nc(-c3ccco3)cc(C(F)(F)F)n2n1)N1CCCc2ccccc21	none
O=c1c(CCc2ccccc2)nc2cnc(N3CCNCC3)nc2n1CCc1ccccc1	none
c1ccc([C@H](c2cccc3c2ccc2ccccc23)[C@H](c2ccccc2)c2cccc3c2ccc2ccccc23)cc1	none
CC1CN(Cc2nc3c(c(=O)n(C)c(=O)n3C)n2CC(=O)c2ccccc2)CC(C)O1 (stereo unspecified)	none
Nc1ccn([C@@H]2O[C@@H](CO)[C@@H](O)[C@H]2O)c(=O)n1	none (no result: Tau fil binding)
NCc1ccc(C(=O)O)cc1	none
C=C(C)C1CC=C(C)C(OC(C)=O)C1 (stereo unspecified)	none
O=C(c1cc2nc(-c3ccco3)cc(C(F)(F)F)n2n1)N1CCN(c2ccccc2)CC1	Tau fil binding 10µM
O=C(Cn1nnc2c(cnn2-c2ccccc2)c1=O)N1CCN(c2ccccc2F)CC1	Tau fil binding inconclusive
O=C1C=CC(=O)c2c(O)c(Cl)c(Cl)c(O)c21	BRCT PPI green inconclusive, 15-hLO inh 1µM, BRCT inh red inconclusive (no result: Tau fil binding, YjeE inh, Pol III holo inh)
O=C(OCc1cc(=O)n2c(n1)sc1ccccc12)c1ccc2c(=O)n3c(nc2c1)CCC3	Tau fil binding 6.3µM, 15-hLO inh inconclusive
Cc1ccc(C)c(S(=O)(=O)C(C#N)c2nc3ccccc3nc2N2CCCC2)c1 (stereo unspecified)	15-hLO inh 13µM
CCOC(=O)c1cc(-c2ccco2)nc2c1c(C)nn2-c1ccccc1	Tau fil binding 10µM
CCOc1ccc(NCC(=O)Nc2ccc(C)cc2C)cc1	Tau fil binding 32µM
CC(C)(C)C(=O)/C=C(\N)c1ccccn1	none
O=C(CSCc1nc2ccccc2[nH]1)N1CCN(c2ccc(F)cc2)CC1	Tau fil binding 20µM
c1ccc(CNc2ncnc3ccc(-c4ccoc4)cc23)cc1	none
COc1ccc(NC(=O)c2cccs2)cc1OC	none
